Source: PubChem BioAssay (NMMLSC)
A selection: hits, their analogues and other compounds. The true share with any hit is near 2.9%.
GRK2 inh: compounds blocking aptamer binding on GRK2 – biochemical, human GRK2, bead flow cytometry, HTS, primary screen; actives 0.59% (n = 330,000); AID 488847, 2010; inhibition of aptamer binding, % at 10 µM; FAM-aptamer displacement from GRK2;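 active means inhibition of aptamer binding above 40%, roughly 3 SD of noise, on plates passing a quality check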;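 further: median bead fluorescence of bound FAM aptamer so fluorescent compounds give negative values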
Target sequence (P25098 whole entry, looked up): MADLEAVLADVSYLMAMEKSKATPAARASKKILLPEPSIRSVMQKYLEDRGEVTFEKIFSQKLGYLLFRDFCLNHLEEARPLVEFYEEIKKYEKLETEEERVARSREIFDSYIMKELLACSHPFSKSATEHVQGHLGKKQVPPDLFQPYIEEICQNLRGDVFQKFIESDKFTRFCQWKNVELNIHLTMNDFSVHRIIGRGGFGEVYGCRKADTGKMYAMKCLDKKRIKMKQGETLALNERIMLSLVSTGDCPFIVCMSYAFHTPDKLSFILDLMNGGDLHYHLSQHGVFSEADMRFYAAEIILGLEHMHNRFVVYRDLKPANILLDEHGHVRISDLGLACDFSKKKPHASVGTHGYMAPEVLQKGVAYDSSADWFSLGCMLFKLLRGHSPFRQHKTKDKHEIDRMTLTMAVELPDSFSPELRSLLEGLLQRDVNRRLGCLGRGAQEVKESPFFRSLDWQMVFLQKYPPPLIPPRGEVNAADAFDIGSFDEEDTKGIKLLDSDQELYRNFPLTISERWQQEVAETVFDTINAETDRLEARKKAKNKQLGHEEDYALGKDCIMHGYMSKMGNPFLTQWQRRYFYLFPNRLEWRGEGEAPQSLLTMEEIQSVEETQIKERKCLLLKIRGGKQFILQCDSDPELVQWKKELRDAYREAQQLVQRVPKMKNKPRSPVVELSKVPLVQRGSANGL
Beta2AR agonist: beta2AR agonists driving receptor internalization, primary screen, cell-based, FAP fluorogen, flow cytometry. response, % (no concentration beside the values). actives 0.43% (n = 340,000). Beta-2 adrenergic receptor (Homo sapiens), P07550. Am2.2-beta2AR cells. AID 504454, 2011;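 active means response above a set limit, near 3 SD of response in nonfluorescent compounds, cut at about 42% in these data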
MEKK2 WT-MEK5: modulators of MEK5 binding to wildtype MEKK2, primary screen, biochemical, multiplex bead flow cytometry, Alexa488-MEK5; binding response (% of control), % at 10 µM; Alexa488-MEK5 binding to MEKK2 WT; actives lie on both sides; actives 1.1% (n = 290,000); in the data active means binding response below about 67% or above about 130%
MEKK2 mut-MEK5: MEK5 binding signal on mutant MEKK2 PB1, primary screen, biochemical, multiplex bead flow cytometry, Alexa488-MEK5. Alexa488-MEK5 binding to MEKK2 mutant. percent response, % at 10 µM. actives 0.35% (n = 290,000). AID 1530, 2009; in the data active means percent response above about 24%, passing the limit was not always enough
MEKK3 PB1 HTS: modulators of MEKK3-MEK5 PB1 binding, primary screen, biochemical, wildtype MEKK3, multiplex bead flow cytometry, Alexa488-MEK5. Mitogen-activated protein kinase kinase kinase 3 (Homo sapiens), Q99759. bead-based flow cytometry, Alexa488-MEK5 binding to MEKK3; actives lie on both sides; 0 = blocked by unlabeled MEK5, 100 = vehicle. binding response (% of control), % at 10 µM. actives 1.4% (n = 290,000);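 active means binding response more than 3 SD above or below the average of its plate-row segment, actives on both sides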;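 further: Alexa488 bead fluorescence after subtracting the streptavidin-only scavenger bead signal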
MEKK2wt confirm: modulators of MEK5 binding to wildtype MEKK2, confirmation, biochemical, single concentration, multiplex bead flow cytometry. shares compounds with MEKK3 PB1 HTS. Alexa488-MEK5 binding to MEKK2 WT; actives lie on both sides. binding response (% of control), % at 10 µM. actives 2.4% (n = 5,900). AID 1892, 2009; in the data active means binding response below about 16% or above about 210%; inactive means in between
MEKK2mut-MEK5: mutant MEKK2 PB1-MEK5 binding signal retest – biochemical, single concentration, multiplex bead flow cytometry, confirmation | Alexa488-MEK5 binding to MEKK2 mutant | actives 2% (n = 5,900) | shares compounds with MEKK3 PB1 HTS | percent response, % at 10 µM; in the data active means percent response mostly above about 71%, no sharp cut-off; inactive means mostly below about 38%;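 further: higher means compound restores mutant binding toward wildtype level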
MEKK3-MEK5 inh: MEKK3 wild-type PB1 binding to MEK5, inhibitors, confirmation, biochemical, bead multiplex flow cytometry, single concentration, wildtype; shares compounds with MEKK3 PB1 HTS; Alexa488-MEK5 binding to MEKK3; hits give low values; binding response (% of control), % at 10 µM; actives 1.8% (n = 5,900); AID 1894, 2009;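 active means binding response below 72% of control, or above a set upper limit, though filed actives all read lower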
Each line names hits and unclear results; the compound was inactive in the other large screens (follow-up assays come after a bar, where shown); [ ] = remark or other dose.

O=C(O)CC(NS(=O)(=O)c1c(F)cc(F)cc1Br)c1ccccc1Cl (configuration not stated)	MEKK2 mut-MEK5 279 | MEKK2wt confirm inactive | MEKK2mut-MEK5 inactive | MEKK3-MEK5 inh inactive
Cc1ccccc1OCCC(=O)OCC(=O)NNC(=O)c1cccs1	none (no result: MEKK2 WT-MEK5, MEKK2 mut-MEK5, MEKK3 PB1 HTS)
O=C(NC(Cc1ccccc1)C(=O)O)/C(=C/c1ccc(Br)cc1)NC(=O)c1ccc(Br)o1 (configuration not stated)	none
O=[N+]([O-])c1cc(F)cc(F)c1Nc1cc(F)cc(F)c1	none (no result: GRK2 inh, MEKK2 WT-MEK5, MEKK2 mut-MEK5, MEKK3 PB1 HTS)
Cc1nc2cc(-c3ccc(Cl)cc3)nn2c(NCCN(C)C)c1C	MEKK2 WT-MEK5 148 | MEKK2wt confirm inactive | MEKK2mut-MEK5 inactive | MEKK3-MEK5 inh inactive
CSCc1ccc(C(=O)NCC(c2cccs2)N2CCOCC2)cc1 (configuration not stated)	none (no result: MEKK2 WT-MEK5, MEKK2 mut-MEK5, MEKK3 PB1 HTS)
O=C(c1ccc(Cl)cc1)C1CCCN(Cc2cnn(-c3ccccc3)c2)C1 (configuration not stated)	MEKK2 WT-MEK5 148 | MEKK2wt confirm inactive | MEKK2mut-MEK5 inactive | MEKK3-MEK5 inh inactive
N#Cc1ccc(NC(=O)Cn2cnc(S(=O)(=O)N3CCCC3)c2)cc1	none
Cc1ccc(NC(=O)c2cc(Cl)ccc2[N+](=O)[O-])cc1C	none
CCOc1ccc(OCc2cccc(C(=O)Nc3ccc(CN4CCCCC4)cc3)c2)cc1	MEKK2 WT-MEK5 161 | MEKK2wt confirm inactive | MEKK2mut-MEK5 inactive | MEKK3-MEK5 inh inactive
COC(=O)c1ccc(NC(=O)CSc2nc3[nH]ncc3c(=O)[nH]2)cc1	none (no result: MEKK2 WT-MEK5, MEKK2 mut-MEK5, MEKK3 PB1 HTS)
CCOC(=O)CCC(NC(=O)c1ccc(Nc2nc3ccccc3nc2C(=O)OCC)cc1)C(=O)OCC (configuration not stated)	none (no result: GRK2 inh, MEKK2 WT-MEK5, MEKK2 mut-MEK5, MEKK3 PB1 HTS)
O=C(C[n+]1cccc2ccccc21)c1ccc(Br)cc1	MEKK2 mut-MEK5 234.0, MEKK3 PB1 HTS 24.0[inhibitor] (no result: MEKK2 WT-MEK5) | MEKK2wt confirm inactive | MEKK2mut-MEK5 inactive | MEKK3-MEK5 inh inactive
CC(C)(C)OC(=O)C[C@H]1C/C=C\C[C@@H](CC(=O)N(CCO)Cc2ccccc2)C(=O)N2CCC[C@H]2COC1=O	none (no result: MEKK2 WT-MEK5, MEKK2 mut-MEK5, MEKK3 PB1 HTS)
C=CCNC(=S)Nc1ccccc1	MEKK3 PB1 HTS 79[inhibitor] | MEKK2wt confirm inactive | MEKK2mut-MEK5 inactive | MEKK3-MEK5 inh inactive
COc1ccccc1CCn1cnc2c3cc(C)ccc3n(C)c2c1=O	MEKK2 WT-MEK5 2.0[inhibitor], MEKK3 PB1 HTS 2.0[inhibitor] | MEKK2wt confirm inactive | MEKK2mut-MEK5 inactive | MEKK3-MEK5 inh inactive
CCOc1ccc(C(=O)Nc2ccc3nc(N4CCN(CC)CC4)cc(C)c3c2)cc1	MEKK2 WT-MEK5 148 | MEKK2wt confirm inactive | MEKK2mut-MEK5 inactive | MEKK3-MEK5 inh inactive
COc1cccc2sc3ccc(C#CC4(N)CCCCC4)cc3c(=O)c12	MEKK2 WT-MEK5 136.0 | MEKK2wt confirm inactive | MEKK2mut-MEK5 inactive | MEKK3-MEK5 inh inactive
CC(C)c1ccc(N(C)C(=O)Cc2c(C(=O)O)n(C)c3ccccc23)cc1	MEKK2 WT-MEK5 -1.0[inhibitor], MEKK3 PB1 HTS 1.0[inhibitor] | MEKK2wt confirm inactive | MEKK2mut-MEK5 inactive | MEKK3-MEK5 inh inactive
COc1ccccc1CN1CCCC(CN(CCN(C)C)C(=O)C2CCCC2)C1 (configuration not stated)	MEKK2 WT-MEK5 135.0, MEKK2 mut-MEK5 34.0 | MEKK2wt confirm inactive | MEKK2mut-MEK5 inactive | MEKK3-MEK5 inh inactive
